# Source: PubChem BioAssay
# Where “and” joins values, the source holds several entries; their conditions need not be identical. Equal values may be shown once. Results filed as inconclusive are left out. Calls of active or inactive are those of the source. Unless noted, no stated cut-off is given here; in the data, active means parasite load remaining mostly below about 12% (no sharp cut-off); inactive means mostly above about 10%.
# What was measured:
# [1] = target: ATP-dependent translocase ABCB1 (Homo sapiens) (UniProt P08183); test: MDR1 (ABCB1) efflux transporter inhibition, cell-based (AID 377; in the data active means fluorescence slope change above about 50%); conditions: MDR1-expressing cells, fluorescent substrate accumulation slope; stronger effect = higher value; concentration not given here
# ATP-dependent translocase ABCB1 (Homo sapiens), sequence (P08183 whole entry, looked up): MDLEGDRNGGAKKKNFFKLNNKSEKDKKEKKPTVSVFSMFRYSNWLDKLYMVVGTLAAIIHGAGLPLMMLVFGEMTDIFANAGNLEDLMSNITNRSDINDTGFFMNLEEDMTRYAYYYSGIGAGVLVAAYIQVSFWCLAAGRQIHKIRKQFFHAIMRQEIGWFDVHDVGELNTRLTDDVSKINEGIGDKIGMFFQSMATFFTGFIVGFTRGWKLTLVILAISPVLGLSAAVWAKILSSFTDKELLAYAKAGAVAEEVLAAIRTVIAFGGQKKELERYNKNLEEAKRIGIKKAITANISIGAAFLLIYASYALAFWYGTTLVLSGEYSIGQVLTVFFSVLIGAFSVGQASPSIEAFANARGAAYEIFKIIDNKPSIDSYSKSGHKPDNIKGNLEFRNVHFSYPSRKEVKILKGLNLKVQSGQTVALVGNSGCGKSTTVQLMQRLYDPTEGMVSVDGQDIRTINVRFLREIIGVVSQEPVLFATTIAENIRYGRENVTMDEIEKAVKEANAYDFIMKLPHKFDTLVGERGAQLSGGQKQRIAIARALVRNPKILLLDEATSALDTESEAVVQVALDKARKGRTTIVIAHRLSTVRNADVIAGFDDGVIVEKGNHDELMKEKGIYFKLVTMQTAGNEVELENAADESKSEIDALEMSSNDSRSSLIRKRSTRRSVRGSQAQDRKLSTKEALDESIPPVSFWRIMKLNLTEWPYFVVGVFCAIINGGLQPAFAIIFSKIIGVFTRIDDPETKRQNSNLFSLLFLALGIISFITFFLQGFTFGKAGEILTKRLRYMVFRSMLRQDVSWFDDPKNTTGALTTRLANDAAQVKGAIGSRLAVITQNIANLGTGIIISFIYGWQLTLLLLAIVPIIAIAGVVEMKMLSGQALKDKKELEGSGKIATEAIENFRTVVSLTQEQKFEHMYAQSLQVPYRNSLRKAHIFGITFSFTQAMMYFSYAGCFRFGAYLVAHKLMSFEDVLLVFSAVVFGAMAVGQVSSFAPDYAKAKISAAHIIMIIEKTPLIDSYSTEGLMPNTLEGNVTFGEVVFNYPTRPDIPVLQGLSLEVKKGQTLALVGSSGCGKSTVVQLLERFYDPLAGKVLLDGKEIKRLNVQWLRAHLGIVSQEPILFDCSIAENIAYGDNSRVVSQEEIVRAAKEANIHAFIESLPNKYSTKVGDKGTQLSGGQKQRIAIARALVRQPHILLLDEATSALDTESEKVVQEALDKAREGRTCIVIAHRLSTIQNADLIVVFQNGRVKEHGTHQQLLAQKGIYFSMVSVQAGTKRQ
# [2] = liver-stage malaria parasite growth inhibition, primary screen, cell-based, HepG2, luciferase luminescence, HepG2 viability (AID 624349);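 further: 100% = mean of DMSO negative control wells on the same plate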; conditions: P. berghei liver stage in HepG2, luciferase luminescence, concentration not given here; parasite load remaining: stronger effect = lower value; viability: measured here: HepG2 viability without parasites
# [3] = stimulators of nuclear beta-catenin in C2C12, primary screen, imaging, WNT3A-conditioned medium, mouse C2C12, NPC library (AID 1117326; in the data active means nuclear beta-catenin stimulation mostly above about 4.2%, no sharp cut-off; inactive means mostly below about 10%); conditions: stronger effect = higher value
# [4] = stimulators of insulin release from INS-1E, primary screen, cell-based, 5 mM glucose, NPC library (AID 1117329;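 active means compound raises insulin release from rat beta cells at 5 mM glucose, no numeric limit stated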); conditions: rat INS-1E insulin secretion, at 10 µM, stronger effect = higher value
# [5] = growth inhibition of GSK3B-pretreated HCT116 cells – cell-based, CellTiter-Glo, 0.2 to 20 µM (AID 1117336;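 active means compounds lowering colon cancer cell viability after pretreatment blocking the GSK3B kinase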); conditions: HCT116 viability after GSK3B inhibitor, at 20 µM, stronger effect = higher value
# [6] = inhibition of endothelial tube formation, primary screen, imaging, VEGF stimulated, CD31 staining, tube area, NPC library (AID 1117340;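 active means compound that reduces growth-factor-driven endothelial tube area in a mixed cell culture, no cutoff stated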); conditions: VEGF-stimulated ADSC/ECFC co-culture, at 10 µM, stronger effect = higher value
# [7] = glucagon-like peptide 1 release enhancers, primary assay, NCI-H716 cell line, NPC library (AID 1117341;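 active means compound raises GLP1 secretion from the human gut endocrine cells, with no numeric limit stated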); conditions: NCI-H716 cells, at 10 µM, stronger effect = higher value
# [8] = HCT116 colon cancer cell growth inhibition, primary screen, CellTiter-Glo luminescence, NPC library (AID 1117342;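 active means compounds that lower survival of HCT116 colon cancer cells in the luminescence readout, no numeric limit stated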); conditions: at 20 µM (top of the series)
# [9] = CellTiter-Glo luminescent readout of SW480 viability loss, NPC library primary (AID 1117343;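 active means compounds that lower viability of the colon cancer cells in the luminescence readout, with no numeric limit stated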); conditions: CellTiter-Glo luminescence; at 20 µM (top of the series) unless noted
# [10] = decreased DLD-1 cellular survival, CellTiter-Glo luminescent readout, NPC compound collection, primary HTS (AID 1117346;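 active means compounds that lower survival of DLD-1 colon cancer cells in the luminescence readout, no cutoff given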); conditions: DLD-1 viability, CellTiter-Glo luminescence; at 20 µM (top of the series)
# [11] = sensitizers of A549 cells to miR-34 induction, primary screen, imaging, A549 dox-inducible miR-34, nuclei and caspase counts (AID 1347080;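 active means compounds whose cell count with miR-34 switched on is under 0.7 times the count with it off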); conditions: A549 miR-34 inducible, Hoechst nuclei count, 48 h
# [12] = survival rescue of mitochondrial mutant cells in low glucose, primary screen, MELAS cybrids, Rieske KO mouse fibroblasts, CellTiter-Glo (AID 1508586;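 active means mean z-score across replicates of 1.96 or higher in either the MELAS or the Rieske mutant cell line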;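 further: z relative to plate mean and SD of compound and empty wells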)
# [13] = target: Mitogen-activated protein kinase 7 (Homo sapiens) (UniProt Q13164); test: ERK5 transactivation activators in reporter cells, primary screen, cell-based, HTS (AID 1508626;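 active means luciferase signal above three times the same-plate solvent-only control wells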;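 further: luciferase driven by Gal4-ERK5 fusion binding five Gal4 sites before minimal TATA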); conditions: HeLa Gal4-ERK5 transactivation, 18 h, at 5 µM, stronger effect = higher value
# Mitogen-activated protein kinase 7 (Homo sapiens), sequence (Q13164 whole entry, looked up, the tested form may be a part): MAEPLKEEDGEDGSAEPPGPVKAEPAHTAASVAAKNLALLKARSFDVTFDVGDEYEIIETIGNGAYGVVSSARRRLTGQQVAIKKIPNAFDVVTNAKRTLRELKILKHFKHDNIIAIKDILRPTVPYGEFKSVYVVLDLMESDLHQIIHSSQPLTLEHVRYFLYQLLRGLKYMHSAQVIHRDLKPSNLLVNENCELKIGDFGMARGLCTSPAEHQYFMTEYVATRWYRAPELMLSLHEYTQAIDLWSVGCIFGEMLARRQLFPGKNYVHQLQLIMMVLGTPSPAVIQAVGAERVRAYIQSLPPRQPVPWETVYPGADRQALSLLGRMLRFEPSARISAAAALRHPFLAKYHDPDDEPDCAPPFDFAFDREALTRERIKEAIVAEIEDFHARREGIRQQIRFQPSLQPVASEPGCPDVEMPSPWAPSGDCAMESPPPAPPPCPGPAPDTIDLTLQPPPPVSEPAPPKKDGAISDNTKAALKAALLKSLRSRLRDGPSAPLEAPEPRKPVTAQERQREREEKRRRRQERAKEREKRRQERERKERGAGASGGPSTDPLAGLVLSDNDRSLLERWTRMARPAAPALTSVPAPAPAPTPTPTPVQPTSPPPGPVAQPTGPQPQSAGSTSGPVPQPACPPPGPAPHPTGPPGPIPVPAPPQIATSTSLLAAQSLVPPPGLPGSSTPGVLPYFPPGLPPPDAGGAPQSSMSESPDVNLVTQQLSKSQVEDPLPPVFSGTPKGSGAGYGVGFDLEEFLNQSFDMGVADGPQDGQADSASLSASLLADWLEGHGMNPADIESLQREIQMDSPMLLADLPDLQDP
# [14] = target: NAD(+) hydrolase SARM1 (Homo sapiens) (UniProt Q6SZW1); test: SARM1 TIR NADase inhibitors, cell lysate, NAD-Glo luminescence (AID 1508614;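 active means compound whose remaining NAD level is above about 45 nM, limit read from the data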); conditions: SAM-TIR HEK293T lysate NADase, at 1 µM, stronger effect = higher value
# NAD(+) hydrolase SARM1 (Homo sapiens), sequence (Q6SZW1 whole entry, looked up): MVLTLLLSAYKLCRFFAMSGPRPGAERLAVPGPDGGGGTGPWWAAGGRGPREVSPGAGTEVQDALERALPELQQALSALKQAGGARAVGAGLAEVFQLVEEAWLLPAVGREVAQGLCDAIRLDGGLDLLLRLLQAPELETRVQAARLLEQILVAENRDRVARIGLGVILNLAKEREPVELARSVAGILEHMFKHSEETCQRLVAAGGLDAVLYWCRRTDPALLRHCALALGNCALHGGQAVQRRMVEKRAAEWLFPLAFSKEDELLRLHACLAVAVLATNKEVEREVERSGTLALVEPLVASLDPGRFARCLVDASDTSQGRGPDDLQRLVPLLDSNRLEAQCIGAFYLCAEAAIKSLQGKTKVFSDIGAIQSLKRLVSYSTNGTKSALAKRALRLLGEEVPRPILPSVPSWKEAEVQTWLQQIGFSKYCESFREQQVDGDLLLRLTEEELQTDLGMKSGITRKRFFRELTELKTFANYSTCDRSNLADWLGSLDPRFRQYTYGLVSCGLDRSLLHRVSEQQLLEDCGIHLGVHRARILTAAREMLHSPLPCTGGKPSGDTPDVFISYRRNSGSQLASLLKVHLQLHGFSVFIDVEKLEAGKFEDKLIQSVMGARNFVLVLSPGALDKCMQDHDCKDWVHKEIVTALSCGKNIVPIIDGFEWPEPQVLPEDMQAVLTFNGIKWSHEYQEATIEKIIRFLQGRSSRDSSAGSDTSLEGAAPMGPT
# [15] = viability rescue of complex I mutant cybrids, primary screen, cell-based, galactose medium, ATP luminescence (AID 1645843;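 active means z-score of at least 1.8 in each of two replicates, scored against plate mean and spread of sample wells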;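 further: positive z means more ATP and so rescue of galactose-driven cybrid death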); conditions: complex I mutant cybrid cells, 72 h, stronger effect = higher value
# [16] = stronger effect = lower value, cell number ratio, induced over uninduced
# [17] = measured here: relative caspase fold change +Dox/-Dox
# [18] = measured here: total cells with miR-34 induction, stronger effect = lower value
# [19] = measured here: total cells without miR-34 induction
# [20] = MELAS cybrid survival, CellTiter-Glo 48 h, stronger effect = higher value
# [21] = Rieske KO mouse fibroblast survival, CellTiter-Glo 72 h
compound,measurement,setting,value
C#CC1(O)CC[C@H]2[C@@H]3CCC4=CCCC[C@@H]4[C@H]3CC[C@@]21C (some centres undefined),fluorescence slope change,[1],88.5% (active)
same,parasite load remaining,[2],25.2% (inactive) and 119% (inactive)
same,viability,[2],48.4% and 91.7%
same,nuclear beta-catenin stimulation,[3]; at 10 µM,0.9% (inactive)
same,nuclear beta-catenin stimulation,"[3]; stimulation, at 2 µM",0.1%
same,insulin secretion stimulation,[4],16.9% (inactive)
same,viability decrease,[5],110% (active)
same,tube area decrease,[6],14.7% (inactive)
same,GLP1 secretion stimulation,[7],20.3% (active)
same,inhibition of viability,[8],113% (active)
same,viability decrease (inhibition),[9],132% (active)
same,viability decrease (inhibition),[10],102% (active)
same,fold change,[11]; [16],0.949 (inactive)
same,fold change,[11]; [17],1.31
same,cell count,[11]; [18],8290
same,cell count,[11]; [19],8740
same,z-score,[12]; [20],0.595 (inactive)
same,z-score,[12]; [21],0.485
same,luciferase signal,[13],80 AU (inactive)
C=C1C[C@H]2[C@@H]3C=C(C)C4=CC(=O)CC[C@]4(C)[C@H]3CC[C@]2(C)[C@@]1(OC(C)=O)C(C)=O,parasite load remaining,[2],14.5% (inactive)
same,viability,[2],66%
same,nuclear beta-catenin stimulation,[3]; at 10 µM,-0.2% (inactive)
same,nuclear beta-catenin stimulation,"[3]; stimulation, at 2 µM",0.8%
same,insulin secretion stimulation,[4],0.5% (inactive)
same,viability decrease,[5],37.4% (inactive)
same,tube area decrease,[6],-17.7% (inactive)
same,GLP1 secretion stimulation,[7],-1.4% (inactive)
same,inhibition of viability,[8],62% (active)
same,viability decrease (inhibition),[9],61.1% (active)
same,viability decrease (inhibition),[10],53.6% (active)
same,fold change,[11]; [16],0.868 (inactive)
same,fold change,[11]; [17],1.42
same,cell count,[11]; [18],5790
same,cell count,[11]; [19],6660
same,z-score,[12]; [20],0.533 (inactive) and 0.334 (inactive)
same,z-score,[12]; [21],0.392 and 1.14
same,remaining NAD,[14],15 nM (inactive)
same,luciferase signal,[13],64 AU (inactive)
same,z-score,[15],-0.29 (inactive)
